# According to the supplement of paper PMC8728848:
# The entries come from a sample that favours the strongest signals as a whole.
# B1: Siglec-9 (Homo sapiens), Q9Y336 (protein)
# chain: MLLLLLPLLWGRERAEGQTSKLLTMQSSVTVQEGLCVHVPCSFSYPSHGWIYPGPVVHGYWFREGANTDQDAPVATNNPARAVWEETRDRFHLLGDPHTKNCTLSIRDARRSDAGRYFFKMEKGSIKWNYKHHRLSVNVTALTHRPNILIPGTLESGCPQNLTCSVPWACEQGTPPMISWIGTSVSPLDPSTTRSSVLTLIPQPQDHGTSLTCQVTFPGASVTTNKTVHLNVSYPPQNLTMTVFQGDGTVSTVLGNGSSLSLPEGQSLRLVCAVDAVDSNPPARLSLSWRGLTLCPSQPSNPGVLELPWVHLRDAAEFTCRAQNPLGSQQVYLNVSLQSKATSGVTQGVVGGAGATALVFLSFCVIFVVVRSCRKKSARPAAGVGDTGIEDANAVRGSASQGPLTEPWAEDSPPDQPPPASARSSVGEGELQYASLSFQMVKPWDSRGQEATDTEYSEIKIHR
# What was measured:
# Assay in all cases: glycan array binding signal (z-score within array); higher = stronger binding
# Settings in all cases: glycan notation: IUPAC condensed, linker removed; mutation: R120K
# [1] = target: Fuc(a1-2)Gal(b1-3)GlcNAc(b1-3)GalNAc
# Procedure, shortened: (§1)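 Arrays were curated from the Consortium for Functional Glycomics database, 3228 in total, and kept only where the protein sequence was available. Binding is expressed as a within-array Z-score. This score was averaged across arrays of the same protein sequence at different concentrations or buffers and across linkers, and negative values can be read as non-binding.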
# [2] = target: Fuc(a1-2)Gal(b1-3)[Fuc(a1-4)]GlcNAc(b1-2)Man(a1-3)[Fuc(a1-2)Gal(b1-3)[Fuc(a1-4)]GlcNAc(b1-2)Man(a1-3)]Man(b1-4)GlcNAc(b1-4)GlcNAc
# Procedure, shortened: as §1
# [3] = target: Fuc(a1-2)Gal(b1-4)Fuc(a1-3)]GlcNAc(b1-2)Man(a1-3)[Fuc(a1-2)Gal(b1-4)[Fuc(a1-3)]GlcNAc(b1-2)Man(a1-6)]Man(b1-4)GlcNAc(b1-4)GlcNAc
# Procedure, shortened: as §1
# [4] = target: Fuc(a1-2)Gal(b1-4)GlcNAc(b1-3)Gal(b1-4)GlcNAc(b1-2)Man(a1-3)[Fuc(a1-2)Gal(b1-4)GlcNAc(b1-3)Gal(b1-4)GlcNAc(b1-2)Man(a1-6)]Man(b1-4)GlcNAc(b1-4)GlcNAc
# Procedure, shortened: as §1
# [5] = target: Fuc(a1-2)Gal(b1-4)[Fuc(a1-3)]GlcNAc
# Procedure, shortened: as §1
# [6] = target: Fuc(a1-2)Gal6S(b1-3)GlcNAc6S
# Procedure, shortened: as §1
# [7] = target: Fuc(a1-2)[Gal(a1-3)]Gal(b1-3)GlcNAc(b1-2)Man(a1-3)[Fuc(a1-2)[Gal(a1-3)]Gal(b1-3)GlcNAc(b1-2)Man(a1-6)]Man(b1-4)GlcNAc(b1-4)[Fuc(a1-6)]GlcNAc
# Procedure, shortened: as §1
# [8] = target: Fuc(a1-2)[Gal(a1-3)]Gal(b1-4)GlcNAc(b1-3)[Fuc(a1-2)[Gal(a1-3)]Gal(b1-4)GlcNAc(b1-6)]GalNAc
# Procedure, shortened: as §1
# Fuc(a1-3)GlcNAc = target: Fuc(a1-3)GlcNAc
# Procedure, shortened: as §1
# [9] = target: Fuc(a1-3)[Gal(b1-4)]GlcNAc(b1-3)Gal(b1-3)[Fuc(a1-4)]GlcNAc
# Procedure, shortened: as §1
# Fuc(a1-4)GlcNAc = target: Fuc(a1-4)GlcNAc
# Procedure, shortened: as §1
# [10] = target: Gal(a1-3)Gal(b1-3)GlcNAc(b1-2)Man
# Procedure, shortened: as §1
# [11] = target: Gal(a1-3)Gal(b1-4)[Fuc(a1-3)]GlcNAc(b1-2)Man(a1-3)[Gal(a1-3)Gal(b1-4)[Fuc(a1-3)]GlcNAc(b1-2)Man(a1-6)]Man(b1-4)GlcNAc(b1-4)GlcNAc
# Procedure, shortened: as §1
# [12] = target: Gal(b1-3)GlcNAc(b1-2)Man(a1-3)[Gal(b1-3)GlcNAc(b1-2)Man(a1-6)]Man(b1-4)GlcNAc(b1-4)[Fuc(a1-6)]GlcNAc
# Procedure, shortened: as §1
# Gal(b1-4)Gal = target: Gal(b1-4)Gal
# Procedure, shortened: as §1
# [13] = target: Gal(b1-4)GlcNAc(b1-3)Gal(b1-3)GalNAc
# Procedure, shortened: as §1
# [14] = target: Gal(b1-4)GlcNAc(b1-3)Gal(b1-4)GlcNAc(b1-2)Man(a1-3)[Gal(b1-4)GlcNAc(b1-3)Gal(b1-4)GlcNAc(b1-2)Man(a1-6)]Man(b1-4)GlcNAc(b1-4)[Fuc(a1-6)]GlcNAc
# Procedure, shortened: as §1
# [15] = target: Gal(b1-4)GlcNAc(b1-3)Gal(b1-4)GlcNAc(b1-3)Gal(b1-4)GlcNAc(b1-3)Gal(b1-4)GlcNAc(b1-2)[Gal(b1-4)GlcNAc(b1-3)Gal(b1-4)GlcNAc(b1-3)Gal(b1-4)GlcNAc(b1-3)Gal(b1-4)GlcNAc(b1-6)]Man(a1-6)[Gal(b1-4)GlcNAc(b1-3)Gal(b1-4)GlcNAc(b1-3)Gal(b1-4)GlcNAc(b1-3)Gal(b1-4)GlcNAc(b1-2)Man(a1-3)]Man(b1-4)GlcNAc(b1-4)[Fuc(a1-6)]GlcNAc
# Procedure, shortened: as §1
# [16] = target: Gal(b1-4)GlcNAc(b1-3)GalNAc
# Procedure, shortened: as §1
# [17] = target: Gal(b1-4)GlcNAc(b1-6)GalNAc
# Procedure, shortened: as §1
# Gal(b1-4)GlcNAc6P = target: Gal(b1-4)GlcNAc6P
# Procedure, shortened: as §1
# Gal3S(b1-3)GlcNAc = target: Gal3S(b1-3)GlcNAc
# Procedure, shortened: as §1
# GalNAc3S(b1-4)GlcNAc = target: GalNAc3S(b1-4)GlcNAc
# Procedure, shortened: as §1
# GalNAc3S(b1-4)GlcNAc3S = target: GalNAc3S(b1-4)GlcNAc3S
# Procedure, shortened: as §1
# [18] = target: GalNAc3S(b1-4)[Fuc(a1-3)]GlcNAc
# Procedure, shortened: as §1
# [19] = target: GlcNAc(b1-2)Man(a1-3)[GlcNAc(b1-2)Man(a1-6)]Man(b1-4)GlcNAc(b1-4)[Fuc(a1-6)]GlcNAc
# Procedure, shortened: as §1
# [20] = target: GlcNAc(b1-2)[GlcNAc(b1-4)]Man(a1-3)[GlcNAc(b1-4)][GlcNAc(b1-2)Man(a1-6)]Man(b1-4)GlcNAc(b1-4)GlcNAc
# Procedure, shortened: as §1
# [21] = target: GlcNAc(b1-2)[GlcNAc(b1-6)]Man(a1-6)[GlcNAc(b1-2)Man(a1-3)]Man(b1-4)GlcNAc(b1-4)GlcNAc
# Procedure, shortened: as §1
# [22] = target: GlcNAc(b1-3)Gal(b1-4)GlcNAc(b1-2)Man(a1-3)[GlcNAc(b1-3)Gal(b1-4)GlcNAc(b1-2)Man(a1-6)]Man(b1-4)GlcNAc(b1-4)[Fuc(a1-6)]GlcNAc
# Procedure, shortened: as §1
# [23] = target: GlcNAc(b1-3)Gal(b1-4)GlcNAc(b1-2)[GlcNAc(b1-3)Gal(b1-4)GlcNAc(b1-6)]Man(a1-6)[GlcNAc(b1-3)Gal(b1-4)GlcNAc(b1-2)Man(a1-3)]Man(b1-4)GlcNAc(b1-4)GlcNAc
# Procedure, shortened: as §1
# [24] = target: GlcNAc(b1-3)Gal(b1-4)GlcNAc(b1-3)GalNAc
# Procedure, shortened: as §1
# Kdn(a2-3)Gal(b1-4)Glc = target: Kdn(a2-3)Gal(b1-4)Glc
# Procedure, shortened: as §1
# [25] = target: Man(a1-2)Man(a1-2)Man(a1-6)[Man(a1-3)]Man
# Procedure, shortened: as §1
# [26] = target: Man(a1-2)Man(a1-6)[Man(a1-3)]Man(a1-6)[Man(a1-2)Man(a1-2)Man(a1-3)]Man
# Procedure, shortened: as §1
# Neu5Ac(a2-3)Gal = target: Neu5Ac(a2-3)Gal
# Procedure, shortened: as §1
# [27] = target: Neu5Ac(a2-3)Gal(b1-3)GalNAc
# Procedure, shortened: as §1
# [28] = target: Neu5Ac(a2-3)Gal(b1-3)GalNAc(b1-4)Gal(b1-4)Glc
# Procedure, shortened: as §1
# [29] = target: Neu5Ac(a2-3)Gal(b1-3)GalNAc(b1-4)[Neu5Ac(a2-8)Neu5Ac(a2-3)]Gal(b1-4)Glc
# Procedure, shortened: as §1
# [30] = target: Neu5Ac(a2-3)Gal(b1-3)GlcNAc(b1-2)Man(a1-3)[Neu5Ac(a2-3)Gal(b1-3)GlcNAc(b1-2)Man(a1-6)]Man(b1-4)GlcNAc(b1-4)GlcNAc
# Procedure, shortened: as §1
# [31] = target: Neu5Ac(a2-3)Gal(b1-3)]Neu5Ac(a2-3)Gal(b1-4)]GlcNAc
# Procedure, shortened: as §1
# Neu5Ac(a2-3)Gal(b1-4)Glc = target: Neu5Ac(a2-3)Gal(b1-4)Glc
# Procedure, shortened: as §1
# [32] = target: Neu5Ac(a2-3)Gal(b1-4)GlcNAc(b1-2)Man(a1-3)[GlcNAc(b1-4)][Neu5Ac(a2-3)Gal(b1-4)GlcNAc(b1-2)Man(a1-6)]Man(b1-4)GlcNAc(b1-4)GlcNAc
# Procedure, shortened: as §1
# [33] = target: Neu5Ac(a2-3)Gal(b1-4)[Fuc(a1-3)]GlcNAc(b1-6)[Gal(b1-3)]GalNAc
# Procedure, shortened: as §1
# [34] = target: Neu5Ac(a2-6)Gal(b1-4)GlcNAc(b1-2)[Neu5Ac(a2-6)Gal(b1-4)GlcNAc(b1-4)]Man(a1-3)[GlcNAc(b1-4)][Neu5Ac(a2-6)Gal(b1-4)GlcNAc(b1-2)[Neu5Ac(a2-6)Gal(b1-4)GlcNAc(b1-6)]Man(a1-6)]Man(b1-4)GlcNAc(b1-4)GlcNAc
# Procedure, shortened: as §1
# [35] = target: Neu5Ac(a2-6)Gal(b1-4)GlcNAc(b1-3)Gal(b1-3)GlcNAc
# Procedure, shortened: as §1
# [36] = target: Neu5Ac(a2-6)GlcNAc(b1-4)GlcNAc
# Procedure, shortened: as §1
# [37] = target: Neu5Ac(a2-8)Neu5Ac(a2-8)Neu5Ac(a2-3)[GalNAc(b1-4)]Gal(b1-4)Glc
# Procedure, shortened: as §1
# [38] = target: Neu5Ac(b2-6)Gal(b1-4)GlcNAc
# Procedure, shortened: as §1
# [39] = target: Neu5Gc(a2-8)Neu5Gc(a2-3)Gal(b1-4)GlcNAc(b1-3)Gal(b1-4)GlcNAc
# Procedure, shortened: as §1
# [40] = target: Neu5Gc(b2-6)Gal(b1-4)GlcNAc
# Procedure, shortened: as §1
binder,measurement,setting,value
B1,glycan array binding signal (z-score),[1],-0.33
same,glycan array binding signal (z-score),[2],2.09
same,glycan array binding signal (z-score),[3],6.8
same,glycan array binding signal (z-score),[4],-0.282
same,glycan array binding signal (z-score),[5],-0.297
same,glycan array binding signal (z-score),[6],2.46
same,glycan array binding signal (z-score),[7],1.14
same,glycan array binding signal (z-score),[8],5.67
same,glycan array binding signal (z-score),Fuc(a1-3)GlcNAc,-0.568
same,glycan array binding signal (z-score),[9],-0.304
same,glycan array binding signal (z-score),Fuc(a1-4)GlcNAc,2.96
same,glycan array binding signal (z-score),[10],0.513
same,glycan array binding signal (z-score),[11],3.77
same,glycan array binding signal (z-score),[12],-0.25
same,glycan array binding signal (z-score),Gal(b1-4)Gal,1.95
same,glycan array binding signal (z-score),[13],0.236
same,glycan array binding signal (z-score),[14],-0.136
same,glycan array binding signal (z-score),[15],-0.342
same,glycan array binding signal (z-score),[16],-0.357
same,glycan array binding signal (z-score),[17],0.335
same,glycan array binding signal (z-score),Gal(b1-4)GlcNAc6P,0.464
same,glycan array binding signal (z-score),Gal3S(b1-3)GlcNAc,-0.347
same,glycan array binding signal (z-score),GalNAc3S(b1-4)GlcNAc,-0.59
same,glycan array binding signal (z-score),GalNAc3S(b1-4)GlcNAc3S,-0.23
same,glycan array binding signal (z-score),[18],-0.228
same,glycan array binding signal (z-score),[19],-0.036
same,glycan array binding signal (z-score),[20],8.32
same,glycan array binding signal (z-score),[21],-0.232
same,glycan array binding signal (z-score),[22],0.432
same,glycan array binding signal (z-score),[23],-0.559
same,glycan array binding signal (z-score),[24],0.35
same,glycan array binding signal (z-score),Kdn(a2-3)Gal(b1-4)Glc,0.194
same,glycan array binding signal (z-score),[25],0.213
same,glycan array binding signal (z-score),[26],-0.231
same,glycan array binding signal (z-score),Neu5Ac(a2-3)Gal,-0.145
same,glycan array binding signal (z-score),[27],4.95
same,glycan array binding signal (z-score),[28],0.412
same,glycan array binding signal (z-score),[29],0.069
same,glycan array binding signal (z-score),[30],3.12
same,glycan array binding signal (z-score),[31],-0.118
same,glycan array binding signal (z-score),Neu5Ac(a2-3)Gal(b1-4)Glc,4.42
same,glycan array binding signal (z-score),[32],-0.284
same,glycan array binding signal (z-score),[33],-0.345
same,glycan array binding signal (z-score),[34],-0.023
same,glycan array binding signal (z-score),[35],-0.551
same,glycan array binding signal (z-score),[36],-0.275
same,glycan array binding signal (z-score),[37],-0.338
same,glycan array binding signal (z-score),[38],-0.52
same,glycan array binding signal (z-score),[39],-0.414
same,glycan array binding signal (z-score),[40],-0.2
